Drawing on PubChem BioAssay (EPA / NIEHS), this text covers outcome and AC50 for four molecules.

Assay [1] in a line: IUF_NPC1b_proliferation_BrdU_72hr: Leibniz Research Institute for Environmental Medicine (IUF) 72-hour Neural Progenitor Cell Bromodeoxyuridine (BrdU) Proliferation Assay (NPC1b) (AID 2284207). The gist of the method: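 Human fetal cortex-derived (GW 16-19) neural progenitor spheres, 0.25-0.35 mm, one per well in EGF/FGF proliferation medium, exposed to compound for 72 h at 37C, pH 7.2-7.6. BrdU incorporation over the final 16 h read by luminescence ELISA, relative to DMSO.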

The nature of assay [2]: IUF_NPC1a_proliferation_area_72hr: Leibniz Research Institute for Environmental Medicine (IUF) 72-hour Neural Progenitor Cell Proliferation Area Assay (NPC1a) (AID 2284208). Put shortly:
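Single 0.25–0.35 mm human fetal neural progenitor spheres in proliferation medium with EGF and FGF, exposed 72 h from plating without renewal at 37C, pH 7.2-7.6. Sphere area growth measured by automated phase-contrast imaging, relative to DMSO.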

Assay [3] in a line: IUF_NPC1_viability_72hr: Viability Assessment at 72 hours in the Leibniz Research Institute for Environmental Medicine (IUF) Neural Progenitor Cell Proliferation Assay (NPC1) (AID 2284209). How it is done:
IUF_NPC1 is a cell-based, multiplexed assay that uses hNPC, a human primary neural progenitor cells, with measurements taken at 72 hours after chemical dosing in a 96-well plate. Human neural progenitor cells (hNPC) are generated from human fetal brain cortex at gestational week (GW) 16-19. Grown in suspension culture and under proliferative conditions (proliferation media and growth factors), these cells represent neural progenitor cell proliferation. In the NPC1 assay, hNPC's are exposed to the test compound for 72h. Cell proliferation is assessed as an increase in sphere area using automated phase contrast imaging and as incorporation of Bromodeoxyuridine (BrdU) during DNA synthesis using a luminescence-based cell proliferation ELISA. In parallel, the cell viability is assessed using an alamar blue viability assay and the cytotoxicity using a lactate dehydrogenase dependent membrane integrity assay.IUF_NPC1_viability_72hr is one of 4 assay components measured from the IUF_NPC1 assay. It is designed to measure cell viability assessed as mitochondria-dependent reduction of resazurin to resorufin using the alamar blue cell viability assay. Viability is measured as a fluorescence signal (relative fluorescence unit) in a multiplate reader. Data from the IUF_NPC1_viability component was analyzed at the endpoint IUF_NPC1_viability in the positive analysis fitting direction relative to DMSO as the negative control and baseline of activity. Using a type of viability reporter, gain or loss-of-signal activity can be used to understand viability effects.
After the cell expansion period, the cells are cultured for up to four weeks in which they are passaged every week. Between one to three days after passaging, depending on the size chosen for passaging, spheres at a size of 0.3 mm are used in the assay. For the assessment of neural progenitor cell proliferation, the spheres are plated in poly-Hema coated 96-well U-bottom plates filled with proliferation medium containing growth factors (EGF and FGF). One 0.25 - 0.35 mm big sphere is plated in the middle of each well. Within 3 days NPCs proliferate and grow in size. Cultivation during the test method is performed at 37C and 5% CO2 at a pH of 7.2-7.6. As a positive control, spheres are cultivated in the absence of growth factors (EGF and FGF), which dramatically reduces proliferation. Exposure starts on the plating day (day 0) and is continued over three days, without chemical renewal, until the experiment is terminated. The assay is terminated by the assessment of cell viability, cytotoxicity, and proliferation by BrdU. All endpoints are generated from the same experimental run and from each well/sphere in the 96-well plate.

The nature of assay [4]: CCTE_Mundy_HCI_Cortical_Synap_Neur_Matur_NeuriteSpotCountPerNeuriteLength: CCTE's Synaptogenesis and Neurite Maturation Assay in rat cortical cells for Neurite Spot Count per Neurite Length, Mundy Lab (AID 2284210). Put shortly: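 Synaptophysin spots per unit neurite length, measured by automated imaging of MAP2/synaptophysin/Hoechst-stained neurons. Cultures from rat cortex received chemical at DIV 7 with media change through DIV 12; glial growth arrested by AraC at DIV 5; DMSO baseline.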

The nature of assay [5]: CCTE_Mundy_HCI_Cortical_Synap_Neur_Matur_BPCount: CCTE's Synaptogenesis and Neurite Maturation Assay in rat cortical cells for Branch Point Count, Mundy Lab (AID 2284211). Put shortly:
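In this multiplexed morphology assay, cortical cells from rat receive chemicals at DIV 7 and are fixed at DIV 12, then immunostained and imaged; branch points are counted, with DMSO as baseline.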

Assay [6] in a line: CCTE_Mundy_HCI_Cortical_NOG_NeuriteCount: CCTE's Neurite Outgrowth Assay in rat cortical cells for Neurite Count, Mundy Lab (AID 2284212).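 Note: cells fixed about two days after chemical exposure began.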 Here is the method: CCTE_Mundy_HCI_Cortical_NOG is a multiplexed, cell-based-readout assay that uses rat primary cortical cells with measurements taken at 50.33 hours after chemical dosing in a microplate: 96-well plate.CCTE_Mundy_HCI_Cortical_NOG_NeuriteCount is one of four components of the CCTE_Mundy_HCI_Cortical_NOG assay. It measures neurite outgrowth related to the number of neurites using High Content Imaging of fluorescently labelled markers.[…] Using a type of morphology reporter, loss -of-signal activity can be used to understand developmental effects.
Exposure starts 2 hours post-plating by adding 10 ul of the working solution to 90 ul of media in the wells for a 1/10 dilution. Forty-eight hours after chemical treatment cells are fixed by direct addition of 100 ul of warm (37C) Dulbecco's phosphate buffered saline (DPBS) fixative solution containing 8% paraformaldehyde, 8% sucrose, and 0.1% of 3 mg/ml Hoechst 33342 into each well. Primary antibodies are prepared by dilution in Immunocytochemical Staining Buffer (ISB), 10X Dulbecco's PBS, 0.1% Saponin, 5% Bovine Serum Albumin, 0.5% NaN3 (Sodium Azide) and betaIII-tubulin (rabbit anti-betaIII-tubulin, 1:800) followed by Alexa Fluor-488 secondary (1:500) to label neuronal cell bodies and neurites. A Cellomics ArrayScan VTi HCS Reader is used for automated image acquisition and analysis of neurite outgrowth.

Assay [7] is described as follows: CCTE_Mundy_HCI_Cortical_NOG_NeuriteLength: CCTE's Neurite Outgrowth Assay in rat cortical cells for Neurite Length, Mundy Lab (AID 2284213).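 For AC50: neurites imaged about 48 to 50 h after chemical exposure began.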 The gist of the method: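 First, rat primary cortical cells were plated and, 2 h later, given test chemical as a 1/10 dilution. Finally, βIII-tubulin immunostaining enabled automated imaging of neurite length.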
A short description of assay [8]: CCTE_Mundy_HCI_Cortical_Synap_Neur_Matur_NeuriteLength: CCTE's Synaptogenesis and Neurite Maturation Assay in rat cortical cells for Neurite Length, Mundy Lab (AID 2284214). The gist of the method:
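DMSO-normalised neurite length, from high-content imaging of anti-MAP2-stained rat cortical cells fixed at DIV 12. Glia were suppressed with AraC (DIV 5) before chemical exposure from DIV 7.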

The nature of assay [9]: CCTE_Mundy_HCI_Cortical_Synap_Neur_Matur_NeuriteSpotCountPerNeuron: CCTE's Synaptogenesis and Neurite Maturation Assay in rat cortical cells for Neurite Spot Count per Neuron Count, Mundy Lab (AID 2284215). The gist of the method:
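Rat primary cortical cultures given AraC at DIV 5, dosed from DIV 7 to DIV 12 with media change. Fixed, stained for MAP2, synaptophysin and Hoechst; neurite-associated synaptophysin puncta per neuron quantified by high-content imaging versus DMSO.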

Assay [10] in a line: UKN4_HCS_LUHMES_neurite_outgrowth: University of Konstanz (UKN) Leist Lab Neurite Outgrowth Assay in human LUHMES cells (UKN4) (AID 2284206). Conditions: actives raise or lower the signal. Put shortly: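 Neurite area in dopaminergic-model LUHMES neurons is measured by high-content imaging of calcein-AM after 24 h treatment starting shortly after day-2 replating; Hoechst staining tracks viability.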

Structures are written as SMILES. Activity calls are given as the source filed them. Rule for the calls: active = hit-call score of the fitted dose curve at least 0.9, where 1 is the maximum; inactive = score below 0.9.

With `CN(C)CCOC(C)(c1ccccc1)c1ccccn1` (configuration not stated), the molecule was called inactive in [1], in assay [2], in assay [3], in [4], in assay [5] and in [6]. In addition, the result in [7], in assay [8] and in assay [9] was inactive.
Regarding `COCCOCCOCCO`, the call in [1], in assay [2], in assay [3], in assay [4], in [5] and in assay [6] was inactive. In addition, the outcome in assay [7], in [8] and in assay [9] was inactive.
The AC50 is the concentration giving half of the maximal activity seen. In the case of `Oc1c(Cl)cc(Cl)c(Cl)c1Cc1c(O)c(Cl)cc(Cl)c1Cl`, the AC50 in assay [10] was 7.47 µM (active); in assay [1], 13.4 µM (active); in assay [2] it was 17.6 µM (active); in assay [5] it was 8.53 µM (active); in [6] it was 31 µM (active); in [7] it was 23.1 µM (active). Moreover, the AC50 is 13.4 µM (active) in [8] and 9.95 µM (active) in [9]. Moreover, the molecule was classed as inactive in [3] and in assay [4].
In the case of `COCCc1ccc(OCC(O)CNC(C)C)cc1` (configuration not stated), the call in assay [1], in assay [2], in [3], in [4], in assay [5] and in assay [6] was inactive. Further, the result in assay [7], in assay [8] and in assay [9] was inactive.
